The panel holds about 83,000 compounds, 20% with a hit somewhere; the sample as a whole holds those more often.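 Single-dose data. Exposure time 48 hours. Values below 10 considered active.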 Active and inactive are the calls of the source.

In this experiment the test system is U251 CNS. Briefly: NCI-60 one-dose screen, 48 h (100 = growth as untreated, 0 = no growth, -100 = all killed). The note with it: 10 µM. The procedure: Growth inhibition of the U251 human tumor cell line is measured as a screen for anti-cancer activity. Cells are grown in 96 well plates and exposed to the test compound for 48 hours. Compounds are tested at a single concentration, which is 10^-5 M for most compounds. The reported endpoint is percent growth (GI% or GIPRCNT), where numbers from 0 - 100% represent growth inhibition, and numbers from -100% - 0 represent cell death. For example, a value of 40 represents 60% growth inhibition. A value of 0 means no net growth occurred over the course of the experiment. A value of -40 indicates 40% of cells at the beginning of the experiment died by the end of the experiment. A value of -100 means all cells are dead at the end of the experiment.
NCI-60 Human Tumor Cell Lines Screen was performed using the standard one-dose NCI protocol, which is described in more detail at https://dtp.cancer.gov/discovery_development/nci-60/default.htm.
Compounds with GIPRCNT values below 10 were considered active. Activity score was based on GIPRCNT using the following formula: […]
Score is 0 for GIPRCNT values of 100 or above, 50 for GIPRCNT values of 0, and 100 for GIPRCNT values of -100.
On to `CCc1cc(Cl)c(OC)c(C(=O)NCC2CCCN2CC)c1O` (stereo not given), for which the growth is 83.8% (inactive).
Turning to `COc1cc2cc(Oc3ccc(NC(=O)Nc4cccc(C(F)(F)F)c4)cc3)c(C)nc2cc1OC`, the growth was -85.7% (active).
Then `O=C1c2ccccc2C(=O)c2c1ccc(C(Br)Br)c2Cl`, with -26% (active); and `CO[C@H]1CC(O[C@@H]2/C(C)=C/C[C@@H]3C[C@@H](C[C@]4(C=C[C@H](C)[C@@H](C5CCCCC5)O4)O3)OC(=O)[C@@H]3C=C(C)[C@@H](O)[C@H]4OC/C(=C\C=C\[C@@H]2C)[C@]43O)O[C@@H](C)C1O[C@H]1C[C@H](OC)[C@@H](O)[C@H](C)O1` (stereo not given in full), with -91.2% (active).
The figure for `COc1ccc(-c2cc(-c3cc(OC)ccc3OC)nc(N)c2C#N)cc1` is 61.2% (inactive); for `N#Cc1cnn(C(=O)c2nn(-c3ccc(Cl)cc3)cc2O)c1N` it is 22% (inactive); for `CC(C)c1cc(N=O)cc(C(C)C)c1O` it is 98.5% (inactive).
Take `O=C(CCCNC(=O)c1nc(-c2ccccc2)n(-c2ccccc2)n1)NO`: the growth is 94.6% (inactive).
In the case of `COC(=O)C1(O)NC(=C(C#N)C#N)C(C#N)=C1C(=O)c1ccc(OC)c(OC)c1` (stereo not given), the growth was 92.5% (inactive).
Consider `CCCCCC(=O)O[C@]1(C(C)=O)CCC2C3CCC4=CC(=O)CC[C@]4(C)C3CC[C@@]21C` (stereo not given in full), for which the growth is 23.9% (inactive).
The figure for `C[C@@H](O)[C@H]1C(=O)N2C(C(=O)O)=C(SCCN=CN)C[C@H]12` is 2.44% (active); for `COc1ccc2nc(-c3ccc(Cl)cc3)cc(-c3nnc(SC/C(=N\O)c4ccccc4)n3-c3ccccc3)c2c1` it is 85.8% (inactive); for `CC(=O)[C@@]12O[C@](C)(c3ccccc3)O[C@@H]1CC1C3CCC4=CC(=O)CC[C@]4(C)C3CC[C@@]12C` (stereo not given in full) it is 72.3% (inactive).
With `Nc1ccc(/C=N/Nc2ccnc3c(O)cccc23)c2cccnc12`, the growth was 4.7% (active).
As to `CCCCC/C=C/C/C=C/CCCCCCCC1=NC(C)(C)CN1C(C)C`, the growth was 0.562% (active).
In the case of `C[C@]12CCC3c4ccc(O)cc4C[C@@H](CCCCCCCCCS(=O)CCCC(F)(F)C(F)(F)F)C3C1CC[C@@H]2O` (stereo not given in full), the growth is 68.3% (inactive).
Then `Brc1ccc2c(c1)-c1ccccc1C1=NCCN12`, with -10.7% (active); and `Cc1ccc(/C=C2/C(=O)N(C)c3ccc(S(=O)(=O)Nc4ccc(C(C)(C)C)cc4)cc32)s1`, with 62.6% (inactive).
For `CC[C@H]1OC(=O)[C@H](C)[C@@H](O[C@H]2C[C@@](C)(OC)[C@@H](O)[C@H](C)O2)[C@H](C)[C@@H](O[C@@H]2O[C@H](C)C[C@H](N(C)C)[C@H]2O)[C@](C)(OC)C/C(C)=C2/O[C@@]1(C)C=C2C`, the growth is 2.36% (active).
Turning to `CCOC(=O)c1cc(C(=O)c2cc(OC)c(OC)c(OC)c2)n2nc(C)ccc12`, the growth is 19.1% (inactive).
Consider `Cc1c(Cl)cccc1NC(=O)CCCl`, for which the growth was 91% (inactive).
For `O=C1/C=C/[C@@H](O)[C@@H]2C[C@@H](O)C[C@H]2/C=C/CCC[C@H](CCc2ccc(C(F)(F)F)cc2)O1`, the growth is 12.1% (inactive).
On to `Cc1c(O)c(=O)ccn1C1CCC(CC2CCC(n3ccc(=O)c(O)c3C)CC2)CC1` (stereo not given), for which the growth is 30.2% (inactive).
Then `O=C(Nc1cc(Cl)cc2c1-c1ccc(Cl)cc1C2O)C(Cl)Cl` (stereo not given), with 78.4% (inactive); and `COc1cc(-c2nn(-c3cccc(NC(=O)CCN4CCN(Cc5ccccc5)CC4)c3)cc2-c2ccncc2)ccc1Cl`, with 6.53% (active).
In the case of `O=C(N/N=C/c1c(Cl)cccc1Cl)c1ccccc1Nc1cccc(C(F)(F)F)c1`, the growth is 89.9% (inactive).
The figure for `O=[N+]([O-])c1ccc(/C(=C/c2ccccc2)[n+]2ccccc2)cc1` is 94.3% (inactive).
Turning to `CCN(CC)CCCC(C)N=C(C1=C(C(=NC(C)CCCN(CC)CC)c2cccc(OC)c2)C(=O)NC1=O)c1cccc(OC)c1` (stereo not given), the growth is -51.3% (active).
Then `COc1cc(NC(=O)Nc2cnc(Nc3ccc(N4CCOCC4)cc3)nc2Oc2cccc(OC)c2)cc(OC)c1`, with 22% (inactive); and `O=C(Nc1nc(-c2ccccc2)nc2c1sc(=S)n2-c1ccccc1)C(F)(F)F`, with 90.6% (inactive).
Take `c1cncc(-c2csc(-c3c[nH]c4ccccc34)n2)c1`: the growth was 90.9% (inactive).
In the case of `COc1ccc(-c2cc(-c3ccc(OC)c(OC)c3)nc(SCCCC(=O)NO)n2)cc1`, the growth was -9.1% (active).
With `NS(=O)(=O)c1ccc(N2N=C(c3ccccc3)CCC2=O)cc1`, the growth was 104% (inactive).
Take `CC(=O)N[C@H](C(=O)N[C@@H](CCCNC(=N)N)C(=O)N[C@@H](CCCCN)C(=O)N[C@@H](CCCNC(=N)N)C(=O)NC(C(=O)N[C@@H](CC(C)C)C(=O)N[C@@H](CCCNC(=N)N)C(=O)N[C@@]1(C)CCC/C=C\CCC[C@@](C)(C(=O)N[C@@H](CCCNC(=N)N)C(=O)N[C@@H](CCC(=O)O)C(=O)N[C@@H](CC(C)C)C(=O)N[C@H](C(=O)N[C@@H](CCC(=O)O)C(N)=O)C(C)C)NC(=O)[C@H](CCC(N)=O)NC(=O)[C@H](CC(C)C)NC(=O)[C@H](CC(C)C)NC1=O)[C@@H](C)O)C(C)C` (stereo not given in full): the growth was -35.7% (active).
With `CNC(=O)c1cc(Oc2ccc3c(c2)sc2nc(-c4ccc(N)cc4)cn23)ccn1`, the growth is 11.5% (inactive).
In the case of `Cc1cc(C)nc(NS(=O)(=O)c2ccc(Nc3nc4nc(NCc5ccccc5)nc(-c5ccc(O)cc5)c4c(=O)[nH]3)cc2)n1`, the growth was 11.9% (inactive).
On to `O=C1c2ccccc2C(=O)N1CCCCNc1ccccc1`, for which the growth is 86.3% (inactive).
Consider `O=C1/C(=C/c2ccc([N+](=O)[O-])s2)Oc2cc(Cl)ccc21`, for which the growth was -58% (active).
On to `Fc1ccc(C(c2ccc(F)cc2)C(Cl)Cl)cc1`, for which the growth is 103% (inactive).
The figure for `COc1ccc(-c2n[nH]nc2-c2cc(OC)c3c(c2OC)OCO3)cc1` is 13.8% (inactive).

These data come from PubChem BioAssay (NCI).
